# Laboratory results from PubChem BioAssay (NCATS).
# “And” between values parts separate entries of the source, which are not always exact repeats. Equal values may be shown once. Results filed as inconclusive are left out. The source made the active and inactive calls. Unless noted, the call rests on the fitted dose curve; in most records, active means well fitted curve in the direction sought with a large enough effect; inconclusive means small, poorly fitted or top-dose-only effect, or another doubt; inactive means no such curve, though single readings can be large; an effect the other way counts as inactive or inconclusive.
# What was measured:
# [1] = biological target: Cytochrome P450 3A4 (Homo sapiens) (UniProt P08684); assay: qHTS Assay for Inhibitors and Substrates of Cytochrome P450 3A4 (AID 884); settings: recombinant CYP3A4, Luciferin-PPXE luminescence; series mostly up to 57.1 µM; further: nearly all actives have a fitted effect of over 50% in size; further: potency means the concentration at half of the fitted maximal effect; on activity change, negative = inhibition: on the % scale 0 is the no-effect control and ±100 the full control effect
# Cytochrome P450 3A4 (Homo sapiens), sequence (P08684 whole entry, looked up): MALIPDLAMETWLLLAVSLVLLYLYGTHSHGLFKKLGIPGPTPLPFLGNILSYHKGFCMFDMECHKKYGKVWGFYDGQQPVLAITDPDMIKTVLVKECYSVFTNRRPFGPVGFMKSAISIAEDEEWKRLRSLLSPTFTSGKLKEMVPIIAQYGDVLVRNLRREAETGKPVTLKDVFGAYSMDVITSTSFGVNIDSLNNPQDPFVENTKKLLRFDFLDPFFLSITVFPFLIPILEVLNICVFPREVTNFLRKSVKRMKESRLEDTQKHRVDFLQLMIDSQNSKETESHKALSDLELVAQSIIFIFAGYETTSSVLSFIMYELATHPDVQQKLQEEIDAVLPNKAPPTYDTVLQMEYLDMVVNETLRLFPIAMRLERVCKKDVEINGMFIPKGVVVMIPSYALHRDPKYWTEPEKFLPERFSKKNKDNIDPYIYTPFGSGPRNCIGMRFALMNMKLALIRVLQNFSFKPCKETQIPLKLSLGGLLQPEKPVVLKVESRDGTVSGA
# In short: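 Luminescent readout of luciferin produced by CYP3A4 (20 nM) dealkylation of Luciferin-PPXE, 25 uM (its KM). NADPH-driven reaction ran 60 min at RT after 10 min compound preincubation; data scaled to 57 uM ketoconazole as 100% inhibition.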
# [2] = biological target: Cytochrome P450 3A4 (Homo sapiens) (UniProt P08684); assay: qHTS Assay for Activators of Cytochrome P450 3A4 (AID 885); settings: recombinant CYP3A4, Luciferin-PPXE luminescence, 60 min; series mostly up to 57.1 µM; further: nearly all actives have a fitted effect of over 65% in size
# In short: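 Activators are scored by enhanced luminescence from CYP3A4 conversion of luciferin-PPXE (25uM, equal to KM) to luciferin, after 60 min at RT with an NADPH-regenerating system.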
# [3] = biological target: Cytochrome P450 2D6 (Homo sapiens) (UniProt P10635); assay: qHTS Assay for Inhibitors and Substrates of Cytochrome P450 2D6 (AID 891); settings: recombinant CYP2D6, luciferin-ME EGE luminescence; series mostly up to 11.4 µM;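 further: luciferin methyl ether substrate demethylated by CYP2D6 with NADPH regeneration; on the % scale 0 is the no-effect control and ±100 the full control effect; nearly all actives have a fitted effect of over 60% in size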
# Cytochrome P450 2D6 (Homo sapiens), sequence (P10635 whole entry, looked up): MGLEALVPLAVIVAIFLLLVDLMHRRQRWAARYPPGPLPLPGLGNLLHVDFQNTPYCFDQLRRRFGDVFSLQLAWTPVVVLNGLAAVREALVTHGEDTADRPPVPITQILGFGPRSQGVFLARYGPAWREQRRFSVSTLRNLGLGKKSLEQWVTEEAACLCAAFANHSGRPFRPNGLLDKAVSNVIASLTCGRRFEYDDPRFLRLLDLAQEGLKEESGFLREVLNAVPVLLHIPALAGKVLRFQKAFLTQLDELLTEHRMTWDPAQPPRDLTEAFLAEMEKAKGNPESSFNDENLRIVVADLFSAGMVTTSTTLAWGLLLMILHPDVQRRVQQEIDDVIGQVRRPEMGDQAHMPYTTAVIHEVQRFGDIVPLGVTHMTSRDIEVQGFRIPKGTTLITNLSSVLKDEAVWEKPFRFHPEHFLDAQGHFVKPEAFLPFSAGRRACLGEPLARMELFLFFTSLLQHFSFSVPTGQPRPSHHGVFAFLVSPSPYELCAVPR
# In short: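 Luminescent read-out of luciferin formed by 5 nM human CYP2D6 demethylating 30 uM Luciferin-ME EGE (Km level) over 60 min at room temperature after NADPH regeneration addition. Data normalized to full inhibition by 1.43 uM quinidine.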
# [4] = biological target: Cytochrome P450 2C19 (Homo sapiens) (UniProt P33261); assay: qHTS Assay for Inhibitors and Substrates of Cytochrome P450 2C19 (AID 899); settings: recombinant CYP2C19, luciferin-H EGE luminescence; series mostly up to 11.4 µM; further: nearly all actives have a fitted effect of over 60% in size; further: potency means the concentration at half of the fitted maximal effect
# Cytochrome P450 2C19 (Homo sapiens), sequence (P33261 whole entry, looked up): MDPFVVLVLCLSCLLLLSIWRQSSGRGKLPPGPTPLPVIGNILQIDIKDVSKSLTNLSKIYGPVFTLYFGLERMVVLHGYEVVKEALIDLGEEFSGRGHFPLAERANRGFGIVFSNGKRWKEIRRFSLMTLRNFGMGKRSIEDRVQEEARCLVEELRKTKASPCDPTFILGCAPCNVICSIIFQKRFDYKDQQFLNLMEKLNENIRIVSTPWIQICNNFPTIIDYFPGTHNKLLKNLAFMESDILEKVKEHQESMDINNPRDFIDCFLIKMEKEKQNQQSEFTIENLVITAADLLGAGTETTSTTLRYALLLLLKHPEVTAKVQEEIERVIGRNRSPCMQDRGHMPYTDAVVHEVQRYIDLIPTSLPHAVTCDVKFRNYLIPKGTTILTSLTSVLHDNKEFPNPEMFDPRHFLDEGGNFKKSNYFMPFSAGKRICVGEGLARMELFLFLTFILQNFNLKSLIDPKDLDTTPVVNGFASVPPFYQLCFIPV
# In short: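 NADPH-dependent conversion of Luciferin-H EGE (10uM, at KM) by 5nM enzyme in 50mM KPO4, 60 min at 37C following 10 min compound preincubation. Stopped with luciferin detection buffer; luminescence read after 20 min.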
# [5] = Confirmation and Secondary Assay for Modulators of Hemoglobin Beta Chain Splicing at IVS2 654 locus (AID 910); settings: HeLa EGFP-654 splicing reporter, GFP fluorescence, 48 h; series mostly up to 46.1 µM;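 further: per-well total GFP intensity by laser scanning cytometry after 2-day treatment; % of control where 0% means no effect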
# In short: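 HeLa cells stably carrying EGFP interrupted by mutant beta-globin IVS2-654 intron (CMV-driven) were treated with compound for 2 days at 37C; corrected splicing was scored as total peak GFP intensity per well (488 nm excitation, 500-520 nm emission).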
# [6] = Confirmation and Secondary Assay for Modulators of Hemoglobin Beta Chain Splicing at IVS2 705 locus (AID 930); settings: HeLa EGFP-705 splicing reporter, GFP fluorescence, 48 h; series mostly up to 46.1 µM;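 further: HeLa cells stably expressing the EGFP-705 splicing reporter; GFP fluorescence per well restored by corrected splicing of the IVS2-705 intron in EGFP; % of control where 0% means no effect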
# In short: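 Splice-correction reporter: EGFP cDNA split by beta-globin intron 2 bearing the 705 mutation, stably in HeLa. Compound incubation 2 days, 37C; fluorescent objects 5-250 µm summed per well.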
# [7] = qHTS Assay for Identification of Small Molecule Agonists for Hypoxia Response Element Signaling Pathway (AID 914; active means well fitted activation curve with a large enough effect in the signal ratio, with a control signal flat, not every such curve was filed as active; the % refers to the signal ratio; further: % of control where 0% means no effect); settings: ME-180 (cervical carcinoma) HRE-bla reporter, beta-lactamase ratio, CoCl2, 17 h; hits give high values
# In short: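 Cells were plated overnight, pin-dosed with compound in a titration series, co-stimulated with EC50 CoCl2 and incubated 17 hours at 37 degrees Celsius. CCF4 substrate was then loaded, and AC50 values came from the 460nm/530nm ratio.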
compound,measurement,setting,value
CCCCCCC(=O)Cc1cc(OC)c(OC)cc1/C=C(/C(C)=O)C(=O)OC,Potency,[1],3.98 µM (active)
same,"activity change, positive = activation",[2],-68.2% [at 11.4 µM] (inactive)
same,Potency,[3],inactive
same,Potency,[4],2 µM (active)
COC(=O)C/C=C\[C@@H](C)[C@@H](/C=N\OC[C@@H]1O[C@H](c2ccccc2)C=C[C@@H]1Oc1ccc(OC)cc1)OC,Potency,[1],3.16 µM (active)
same,"activity change, positive = activation",[2],-96.1% [at 11.4 µM] (inactive)
same,Potency,[4],1.58 µM (active)
COc1ccc(O[C@H]2C=C[C@@H](c3ccccc3)O[C@@H]2CO/N=C(\C)CCN2CCCCc3nc(C)c(C)cc32)cc1,Potency,[1],3.98 µM (active)
same,"activity change, positive = activation",[2],-86.9% [at 11.4 µM] (inactive)
same,Potency,[4],2.51 µM (active)
C=C(C)C(O)/C=C/c1cccc(OC)c1 (stereo not drawn),Potency,[1],3.98 µM (active)
same,"activity change, positive = activation",[2],-69.2% [at 11.4 µM] (inactive)
same,Potency,[4],0.0126 µM (active)
CC(=O)Oc1c(-c2ccccc2)oc2c(CC=C(C)C)c3c(c(OC(C)=O)c2c1=O)C=CC(C)(C)O3,Potency,[1],10 µM (active)
same,Potency,[2],inactive
same,outcome,[5],inactive
same,outcome,[6],inactive
CCCNC(=O)OC[C@@H]1O[C@H](CCO/N=C2\c3cc(OC)ccc3O[C@H](c3cccc(OC)c3)[C@H]2O)C=C[C@@H]1Oc1ccc(OC)cc1,Potency,[1],5.01 µM (active)
same,"activity change, positive = activation",[2],-120% [at 11.4 µM] (inactive)
same,Potency,[4],1.58 µM (active)
COc1ccc(O[C@H]2C=C[C@@H](c3ccccc3)O[C@H]2CO/N=C\C[C@@H]2C=C[C@H](OC(C)=O)[C@H](COC(C)=O)O2)cc1,Potency,[1],3.98 µM (active)
same,"activity change, positive = activation",[2],-90.6% [at 11.4 µM] (inactive)
same,Potency,[4],0.794 µM (active)
COc1cc(OC)c2c(OC)c(-c3ccc4c(c3)OCO4)c(=O)oc2c1,Potency,[1],2.51 µM (active)
same,Potency,[2],inactive
same,outcome,[5],inactive
same,outcome,[6],inactive
COc1cccc([C@@H]2Oc3ccc(OC)cc3/C(=N/O[C@@H](C)c3cc(-c4c(C)cc(C)cc4C)no3)[C@@H]2O)c1,Potency,[1],1.58 µM (active)
same,"activity change, positive = activation",[2],-90.1% [at 11.4 µM] (inactive)
same,Potency,[4],1.58 µM (active)
C=C(C)C(O)/C=C/c1ccc(C)cc1 (stereo not drawn),Potency,[1],3.98 µM (active)
same,"activity change, positive = activation",[2],-72.8% [at 11.4 µM] (inactive)
same,Potency,[4],5.01 µM (active)
CC12C=C(/C=C/C=C/c3ccccc3)C(C)(C1)C(/C=C/c1ccccc1)CC2=O (stereo not drawn),Potency,[1],3.98 µM (active)
same,"activity change, positive = activation",[2],-62.5% [at 11.4 µM] (inactive)
same,Potency,[4],1.58 µM (active)
COCOc1ccc(Br)cc1C(=O)[C@H]1O[C@H]1c1cccc(OC)c1,Potency,[1],3.98 µM (active)
same,"activity change, positive = activation",[2],-113% [at 11.4 µM] (inactive)
same,Potency,[4],0.0631 µM (active)
CCOC(=O)OCC1OC(C#Cc2ccccc2)C=CC1OC(=O)OCC (stereo not drawn),Potency,[1],3.98 µM (active)
same,"activity change, positive = activation",[2],-79.4% [at 11.4 µM] (inactive)
same,Potency,[3],inactive
same,Potency,[4],2.51 µM (active)
C=CC[C@@H]1C=C[C@H](Oc2ccc(C)cc2)[C@H](COC(=O)NCc2cccc3ccccc23)O1,Potency,[1],3.16 µM (active)
same,"activity change, positive = activation",[2],-96.8% [at 11.4 µM] (inactive)
same,Potency,[4],1.26 µM (active)
COc1ccc(O[C@H]2C=C[C@@H](c3ccccc3)O[C@H]2CO/N=C2/[C@H]3O[C@@H]3[C@@H](O)[C@H]3[C@H]2CCn2c(=O)n(-c4ccccc4)c(=O)n23)cc1,Potency,[1],3.16 µM (active)
same,"activity change, positive = activation",[2],-86.5% [at 11.4 µM] (inactive)
same,Potency,[4],2.51 µM (active)
CC(=O)OCC1OC(C#CCCc2ccccc2)C=CC1OC(C)=O (stereo not drawn),Potency,[1],3.16 µM (active)
same,"activity change, positive = activation",[2],-61.8% [at 11.4 µM] (inactive)
same,Potency,[4],inactive
COc1cc2c(cc1OC)-c1c(oc3cc(O)cc(O)c3c1=O)CO2,Potency,[1],10 µM (active)
same,Potency,[2],inactive
same,outcome,[5],inactive
same,outcome,[6],inactive
COc1ccc(O[C@H]2C=C[C@@H](c3ccccc3)O[C@@H]2CO/N=C(\C)CCN2CCCc3nc(C)c(C)cc32)cc1,Potency,[1],3.16 µM (active)
same,"activity change, positive = activation",[2],-63.6% [at 11.4 µM] (inactive)
same,Potency,[4],0.398 µM (active)
COC(=O)NC(/C(C(=O)OC)=C(\C)NCc1ccccc1)c1ccc(Cl)cc1 (stereo not drawn),"activity change, negative = inhibition",[1],-24.6% [at 11.4 µM] (inactive)
same,Potency,[4],5.01 µM (active)
CCOC(=O)OCC1OC(c2ccccc2)C=CC1Oc1ccc(F)cc1C (stereo not drawn),"activity change, negative = inhibition",[1],-28.9% [at 11.4 µM] (inactive)
same,Potency,[3],inactive
same,Potency,[4],2 µM (active)
CC(=O)OCC1OC(C#Cc2ccccc2)C=CC1O (stereo not drawn),"activity change, negative = inhibition",[1],-14.6% [at 11.4 µM] (inactive)
same,Potency,[3],inactive
same,Potency,[4],inactive
COc1ccc(O[C@H]2C=C[C@@H](c3ccccc3)O[C@H]2CO/N=C(/C)CCC(=O)OC[C@@H]2O[C@H](c3ccccc3)C=C[C@@H]2Oc2ccc(OC)cc2)cc1,Potency,[1],3.98 µM (active)
same,"activity change, positive = activation",[2],-65.1% [at 11.4 µM] (inactive)
same,activation,[7],3.42% (inactive)
CCc1cc2c(nc1CC)CCN(CC/C(C)=N/O[C@@H](C)c1cn([C@H](CO)Cc3ccccc3)nn1)C2,Potency,[1],3.16 µM (active) and 3.98 µM (active)
same,"activity change, positive = activation",[2],-78.5% [at 11.4 µM] (inactive) and -65.5% [at 11.4 µM] (inactive)
same,activation,[7],-4.74% (inactive)
CCOC(=O)OCC1OC(C#CC(C)(C)C)C=CC1OC(=O)OCC (stereo not drawn),"activity change, negative = inhibition",[1],-18.5% [at 11.4 µM] (inactive)
same,Potency,[3],inactive
same,Potency,[4],2.51 µM (active)
CC1(C)Oc2cc3c(cc2O1)OC(C)(C)O3,"activity change, negative = inhibition",[1],-26.4% [at 11.4 µM] (inactive)
same,Potency,[3],inactive
same,Potency,[4],inactive
COc1c2c(cc3occ(-c4ccc5c(c4)OCO5)c(=O)c13)OC(C)(C)C=C2,Potency,[1],2.51 µM (active)
same,Potency,[2],inactive
same,outcome,[5],inactive
same,outcome,[6],inactive
CCOC(=O)OCC1OC(c2ccccc2)C=CC1OC(=O)OCC (stereo not drawn),"activity change, negative = inhibition",[1],-18.7% [at 11.4 µM] (inactive)
same,Potency,[3],inactive
same,Potency,[4],3.98 µM (active)
CC1(C)OC(C(O)(c2cc(C(F)(F)F)cc(C(F)(F)F)c2)c2cc(C(F)(F)F)cc(C(F)(F)F)c2)C(C(O)(c2cc(C(F)(F)F)cc(C(F)(F)F)c2)c2cc(C(F)(F)F)cc(C(F)(F)F)c2)O1 (stereo not drawn),"activity change, negative = inhibition",[1],-21% [at 11.4 µM] (inactive)
same,Potency,[3],inactive
